The values that follow come from PubChem BioAssay (NCATS).

Records with an inconclusive call do not appear. Active and inactive are the calls of the source. Unless noted, the call rests on the fitted dose curve; in most records, active means well fitted curve in the direction sought with a large enough effect; inconclusive means small, poorly fitted or top-dose-only effect, or another doubt; inactive means no such curve, though single readings can be large; an effect the other way counts as inactive or inconclusive.

The test system of assay [1] is Zika virus NS2B-NS3 protease (linked construct). The assay is described as follows: Primary screen NINDS Rhodamine qHTS for Zika virus inhibitors (AID 1347160). The gist of the method: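 Rhodamine110-peptide cleavage (1.5 µM substrate) by 25 nM linked NS2B-NS3 enzyme at pH 8.0 (Tris, Tween 20), after 15 min RT preincubation with compounds; 15-min fluorescence change normalized to controls and Hill-fitted.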
(In general: Quantitative high-throughput screening tests each substance at several concentrations.)

Assay [2] in a line: UWB1.289 Cancer Cell Toxicity qHTS against the NCATS CANVASS Library (AID 1347347). The gist of the method:
(§1)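 Viability read-out: CellTiter-Glo luminescence after 72 h compound exposure at 37 °C/5% CO2. Cells plated at 1000/well, 4 h pre-incubation; 11-point titration. Bortezomib served as control.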

A short description of assay [3]: G06 Cancer Cell Toxicity qHTS against the NCATS CANVASS Library (AID 1347368). In short, it runs like this:
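ATP luminescence (CellTiterGlo) readout of cytotoxicity. Canine G06 glioma cells, 500/well, 72 hr incubation at 37C with compounds; bortezomib titration served as control.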

The nature of assay [4]: qHTS for Antimalaria activity screened against the NCATS CANVASS Library (AID 1347380). In short, it runs like this:
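SYBR Green fluorescence (ex 485, em 535 nm) read after saponin/Triton lysis and 18 h further incubation; Dd2 asexual blood-stage parasites, 72 h compound exposure, 11-pt concentration series, 2.5% hematocrit, 0.3% parasitemia.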

Assay [5] in a line: qHTS for inhibitors of ER calcium dysfunction: SERCaMP assay screened against the NCATS CANVASS Library (AID 1347393). The gist of the method:
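qHTS in SH-SY5Y reporter cells: 16 h compound pretreatment, 4 h thapsigargin, then secreted Gaussia luciferase measured by luminescence.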

A short description of assay [6]: OV-SAHO Cancer Cell Toxicity qHTS against the NCATS CANVASS Library (AID 1347348). The gist of the method: as §1
Assay [7] is described as follows: Panc-1005 Cancer Cell Toxicity qHTS against the NCATS CANVASS Library (AID 1347349). The gist of the method: as §1
A short description of assay [8]: OV-KATE Cancer Cell Toxicity qHTS against the NCATS CANVASS Library (AID 1347345). In short, it runs like this:
as §1

A short description of assay [9]: COV-362 Cancer Cell Toxicity qHTS against the NCATS CANVASS Library (AID 1347352). In short, it runs like this: (§2)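 1000 cells/well, 4 h pre-incubation 37 °C/5% CO2; 11-pnt titration; 72 h; CellTiter-Glo 15 min RT, luminescence.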
A short description of assay [10]: MCF7 Cancer Cell Toxicity qHTS against the NCATS CANVASS Library (AID 1347369). The gist of the method: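 Luminescent ATP signal (CellTiterGlo) served as the cytotoxicity read-out after MCF7 breast cancer cells had been incubated 72 hr at 37C with natural products in an 11-point titration.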
Assay [11] in a line: UWB1.289-WTBRCA1 Cancer Cell Toxicity qHTS against the NCATS CANVASS Library (AID 1347354). In short, it runs like this:
as §2

A short description of assay [12]: Primary qHTS to identify inhibitors of SARS-CoV-2 cell entry (AID 1645846; calls by dose curve). Particulars: SARS-CoV-2 pseudovirus cell entry assay, luminescence; activity change, negative = inhibition: at 57.1 µM (top of the series) unless noted; outcome: at 57.1 µM (top of the series) unless noted. In short, it runs like this: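 HEK293-ACE2 (Expi293F, stable hACE2), 1500 cells/well, o/n 37C; cpd 23 nL pin, 1 h; MLV-PP w/ SARS-CoV-2-S (Wuhan-Hu-1, Δ19 C-term); 48 h 37C; Bright-Glo luminescence; normalized vs S-PP and bald PP.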

Assay [13] is described as follows: Primary qHTS for inhibitors of nuclear receptor binding SET domain protein 2 (NSD2) in an RCH-ACV wild type WT cells (2C) (AID 1645877).
Assay [14] can be described thus: Primary qHTS for inhibitors of nuclear receptor binding SET domain protein 2 (NSD2) in an isogenic RCH-ACV NSD2 p.E1099K mutant (9B) (AID 1645876).
A short description of assay [15]: qHTS assay to identify inhibitors of the type 1 interferon - major histocompatibility complex class I in skeletal muscle: Counter screen cell viability and HiBit confirmation (AID 1347412). Particulars: iHSKM muscle cells + IFN-b, HiBiT or CellTiter-Glo, 24 h; for activity change, negative = inhibition: at 45.9 µM (top of the series). The gist of the method:
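Duplicate plates, pinned identically: one read for HiBiT-tagged endogenous HLA-B luminescence, the other for ATP-content viability via CellTiter Glo. Cells were genome-engineered human myoblasts given 4 ng/ml IFN-b; compounds 12-pt, 1:3 from 46 uM final; 24 hr exposure.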

In the case of `C[C@]12CC(O)C3[C@@H](CCC4C[C@@H](O)CC[C@@]43CO)[C@@]1(O)CC[C@@H]2C1=CC(=O)OC1` (some centres not stated), the Potency in assay [1] is 44000 nM (active); in assay [2], 13300 nM (active); in [3], 13200 nM (active). The Potency result in assay [4] and in [5] was “inactive” each time.
`C/C(=C\[C@H](C)C(=O)C[C@H](O)CC1CC(=O)NC(=O)C1)[C@@H]1OC(=O)/C=C/CC/C=C/C=C/[C@@H]1C`: the Potency is 44000 nM (active) in assay [1]; 118 nM (active) in assay [2]; 118 nM (active) in assay [6]; 66.8 nM (active) in assay [7]; 52.6 nM (active) in [3]; 941 nM (active) in [4]. The Potency entry in assay [5] is “inactive”.
As to `CO[C@H]1C[C@H](O[C@H]2[C@@H](O)C[C@H](O[C@H]3CC[C@]4(C=O)[C@H]5CC[C@]6(C)C(C7=CC(=O)OC7)CC[C@]6(O)[C@@H]5CC[C@]4(O)C3)O[C@@H]2C)O[C@H](C)[C@H]1O[C@H]1C[C@@H](OC)[C@@H](O[C@@H]2O[C@H](CO)[C@@H](O)[C@H](O)[C@H]2O)[C@@H](C)O1` (some centres not stated), the Potency in assay [1] is 44000 nM (active); in assay [8] it was 265 nM (active); in assay [9], 374 nM (active); in [3] it was 264 nM (active); in assay [10], 166 nM (active). Besides, the Potency entry in [6] and in assay [5] was “inactive” each time.
As to `C[N+](C)(C)CCc1c[nH]c2ccccc12`, the Potency entry in assay [8], in assay [2], in assay [6], in [7], in assay [9] and in [11] was “inactive” throughout. Further, the Potency result in assay [3], in assay [10] and in assay [5] was “inactive” throughout.
As for `CC[C@H]1CN2CCc3c([nH]c4cccc(OC)c34)[C@@H]2C[C@@H]1/C(=C\OC)C(=O)OC`, the Potency is 24700 nM (active) in assay [1] and 13600 nM (active) in assay [5]. In addition, the Potency entry in [8], in [9], in [11], in assay [10] and in assay [4] was “inactive” in each case.
Consider `CO[C@H]([C@@H](C)[C@H]1O[C@]1(C)C[C@H](C)/C=C/C=C(\C)[C@H]1O[C@@H](CC(=O)O)CC[C@@H]1C)[C@@H](C)O`, for which the Potency in assay [2] was 18.8 nM (active); in [7], 37.5 nM (active); in assay [3], 29.6 nM (active); in assay [10], 5.2 nM (active); in assay [4] it was 66.6 nM (active). Further, the Potency result in [5] is “inactive”.
As for `C=CC(C)(C)[C@@]12C[C@H]3C(=O)N/C(=C/c4cnc[nH]4)C(=O)N3[C@@H]1Nc1ccccc12`, the Potency result in [8], in assay [2], in assay [6], in [7], in assay [9] and in assay [11] was “inactive” each time. Also, the Potency result in [3] and in assay [10] was “inactive” each time. In assay [4], the Potency was 298 nM (active).
Regarding `COc1cc(C)[nH]c(=O)c1CNC(=O)c1c(C)n([C@H](C)C2CCN(CC(F)(F)F)CC2)c2ccccc12`, in assay [12], the activity change, negative = inhibition was determined as 4.42%. Besides, the Potency entry in assay [13] is “inactive”.
Consider `COc1cc2cc(c1Cl)N(C)C(=O)C[C@H](OC(=O)C(C)C)[C@]1(C)O[C@@H]1[C@H](C)[C@@H]1C[C@@](O)(NC(=O)O1)[C@H](OC)/C=C/C=C(\C)C2`, for which, in assay [12], the activity change, negative = inhibition is -80.9%. Further, the Potency result in assay [14] and in assay [13] was “inactive” in each case.
Take `CN1C(=O)[C@@H](NC(=O)[C@H](CCC(F)(F)F)[C@H](CCC(F)(F)F)C(N)=O)N=C(c2ccccc2)c2ccccc21`: in assay [12], the activity change, negative = inhibition was -8.27%. The Potency entry in [14] and in assay [13] was “inactive” each time.
As to `COC12C(COC(N)=O)C3=C(C(=O)C(C)=C(N)C3=O)N1CC1C2N1C` (configuration not stated), the Potency in assay [14] was 1660 nM (active); in assay [13] it was 1050 nM (active).
`CC(=O)O[C@@]12CO[C@@H]1C[C@H](O)[C@@]1(C)C(=O)[C@H](O)C3=C(C)[C@@H](O)C[C@@](O)([C@@H](OC(=O)c4ccccc4)[C@H]21)C3(C)C`: the Potency entry in [14] is “inactive”.
Consider `Cn1c(/C=C/CO)c(CO)c2c1C(=O)C=C(N1CC1)C2=O`, for which the Potency entry in assay [12], in assay [14] and in assay [13] was “inactive” in each case.
In the case of `CC(C)(O)/C=C\C(=O)[C@](C)(O)[C@H]1[C@H](O)C[C@]2(C)[C@@H]3CC=C4[C@@H](C=C(O)C(=O)C4(C)C)[C@]3(C)C(=O)C[C@@]12C`, the Potency in assay [12] was 794 nM (active); in assay [14], 52.5 nM (active); in assay [13] it was 46.8 nM (active); in assay [15] (HiBiT) it was 6250 nM (active). The activity change, negative = inhibition in [15] (Viability) was 186% (inactive).
Turning to `CO[C@H]1CCC(O[C@H]2C[C@H]([C@]3(C)CC[C@]4(C[C@H](O)[C@@H](C)[C@@H]([C@@H](C)/C=C(\C)C(=O)[C@H](C)C[C@H](C)C(=O)O)O4)O3)O[C@]3(O[C@@H]([C@H]4O[C@@](O)(CO)[C@H](C)C[C@@H]4C)C[C@@H]3C)[C@@H]2C)O[C@@H]1C` (some centres not stated), the Potency in [14] is 209 nM (active); in assay [15] (HiBiT) it was 12500 nM (active); in assay [15] (Viability), 14000 nM (active).
Turning to `COC(=O)[C@@]12OC[C@]34[C@H]([C@@H](O)[C@@H]1O)[C@@]1(C)CC(=O)C(O)=C(C)[C@@H]1C[C@H]3OC(=O)[C@H](OC(=O)/C=C(\C)C(C)C)[C@@H]24`, the activity change, negative = inhibition is -94.1% in [12] and -8.02% (inactive) in [15] (Viability). For the same molecule, the Potency in [14] was 296 nM (active); in assay [13], 235 nM (active); in assay [15] (HiBiT) it was 88.3 nM (active).
Regarding `COC[C@H]1OC(=O)c2coc3c2[C@@]1(C)C1=C(C3=O)[C@@H]2CC[C@H](O)[C@@]2(C)C[C@H]1OC(C)=O`, the Potency is 13200 nM (active) in [14] and 11800 nM (active) in assay [13].
For the molecule `Cc1[nH]ncc1-c1cc2nc([C@@H]3CC4CCN3CC4)[nH]c(=O)c2s1`, the Potency in [14] is 2350 nM (active); in [13], 934 nM (active); in [15] (HiBiT) it was 4430 nM (active). In addition, the activity change, negative = inhibition in assay [15] (Viability) is 15.9% (inactive).
With `N#CC(O[C@@H]1O[C@H](CO[C@@H]2O[C@H](CO)[C@@H](O)[C@H](O)[C@H]2O)[C@@H](O)[C@H](O)[C@H]1O)c1ccccc1` (some centres not stated), the Potency result in assay [14] and in assay [13] was “inactive” throughout.
For `C[C@@]12OC(=O)[C@]1([C@@H](O)[C@@H]1C=CCCC1)NC(=O)[C@@H]2CCCl`, the activity change, negative = inhibition in assay [12] is -97.7%. The Potency in assay [14] was 118 nM (active); in assay [13] it was 105 nM (active); in [15] (HiBiT), 176 nM (active).
For the molecule `O=C(O)CNC(=O)C1C(=O)N(C2CCCCC2)C(=O)N(C2CCCCC2)C1=O`, the activity change, negative = inhibition in assay [12] is -12.5%. The Potency result in [14] was “inactive”.
With `C/C=C(\C)C(=O)N[C@@H](c1ccccc1)[C@@H](O)C(=O)O[C@H]1C[C@@]2(O)[C@@H](OC(=O)c3ccccc3)[C@@H]3[C@]4(OC(C)=O)CO[C@@H]4C[C@H](O)[C@@]3(C)C(=O)[C@H](OC(C)=O)C(=C1C)C2(C)C`, the activity change, negative = inhibition in assay [12] is -81.8%. Besides, the Potency in assay [14] and in [13] was 26.3 nM (active) throughout.
For the molecule `CO/C1=C/C(C)=C\[C@@H](C)[C@@H](O)[C@@H](C)C/C(C)=C\C=C/[C@H](OC)[C@@H]([C@@H](C)[C@@H](O)[C@H](C)[C@@]2(O)C[C@@H](O)[C@H](C)[C@@H](C(C)C)O2)OC1=O`, the figures for the Potency in [12], in [14] and in assay [13] were 1580 nM (active), 49.4 nM (active) and 39.3 nM (active), respectively.
